PMC5540273 (PLoS ONE, 2017)

What was measured:
Settings in all cases: concentration: 1 μM, replicates: in singlicate; n = 1
PHKG1 = tested on: PHKG1
PHKG2 = tested on: PHKG2
PIK3C2B = tested on: PIK3C2B
PIK3C2G = tested on: PIK3C2G
PIK3CA = tested on: PIK3CA
PIK3CB = tested on: PIK3CB
PIK3CD = tested on: PIK3CD
PIK3CG = tested on: PIK3CG
PIK4CB = tested on: T1, PIK4CB
T1 construct: gene PI4KB

PIKFYVE = tested on: PIKFYVE
PIM1 = tested on: PIM1
PIM2 = tested on: PIM2
PIM3 = tested on: PIM3
PIP5K1A = tested on: PIP5K1A
PIP5K1C = tested on: PIP5K1C
PIP5K2B = tested on: PIP5K2B
PIP5K2C = tested on: T2, PIP5K2C
T2 construct: gene PIP4K2C

PKAC-alpha = tested on: T3, PKAC-alpha
T3 construct: gene PRKACA

PKAC-beta = tested on: T4, PKAC-beta
T4 construct: gene PRKACB

PKMYT1 = tested on: PKMYT1
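Also: KINOMEscan kinase panel screen.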

| SMILES | %Inh (PHKG1) [%] | %Inh (PHKG2) [%] | %Inh (PIK3C2B) [%] | %Inh (PIK3C2G) [%] | %Inh (PIK3CA) [%] | %Inh (PIK3CB) [%] | %Inh (PIK3CD) [%] | %Inh (PIK3CG) [%] | %Inh (PIK4CB) [%] | %Inh (PIKFYVE) [%] | %Inh (PIM1) [%] | %Inh (PIM2) [%] | %Inh (PIM3) [%] | %Inh (PIP5K1A) [%] | %Inh (PIP5K1C) [%] | %Inh (PIP5K2B) [%] | %Inh (PIP5K2C) [%] | %Inh (PKAC-alpha) [%] | %Inh (PKAC-beta) [%] | %Inh (PKMYT1) [%] |
| --- | --- | --- | --- | --- | --- | --- | --- | --- | --- | --- | --- | --- | --- | --- | --- | --- | --- | --- | --- | --- |
| COc1cc2nccc(Nc3ccc(NC(=O)c4ccc(C)cc4)c(O)c3)c2cc1OC.Cl [GW440132] | 15 | 0 | 100 | 0 | 100 | 0 | 0 | 100 | 0 | 0 | 0 | 0 | 0 | 0 | 50 | 0 | 4 | 12 | 0 | 4 |
| O=C(Nc1n[nH]c2cc(-c3cccc(F)c3F)ccc12)C1CC1 [SB-733894] | 3 | 25 | 17 | 15 | 0 | 0 | 0 | 19 | 8 | 100 | 8 | 0 | 32 | 0 | 0 | 0 | 0 | 0 | 0 | 40 |
| Cc1cc(-c2ccc3c(c2)CC[C@@H](N[C@@H](C)c2ccccc2)C3)cnc1N.Cl [GW412617] | 21 | 3 | 0 | 0 | 1 | 0 | 0 | 0 | 1 | 0 | 11 | 0 | 0 | 0 | 34 | 14 | 0 | 0 | 9 | 0 |
| CC(C)(C)c1ccc(C(=O)Nc2cn3cc(Cl)ccc3n2)cc1 | 0 | 0 | 0 | 0 | 0 | 0 | 0 | 0 | 0 | 4 | 0 | 13 | 0 | 0 | 44 | 0 | 48 | 8 | 0 | 0 |
| Cl.O=C(Nc1cccc(-c2nn3ncccc3c2-c2ccnc(Nc3cccnc3)n2)c1)c1c(F)cccc1F [GSK312879] | 8 | 18 | 0 | 0 | 0 | 0 | 0 | 0 | 11 | 52 | 11 | 0 | 0 | 2 | 11 | 4 | 0 | 14 | 19 | 20 |
| COc1cc2ncn(-c3cc(OCC4CCCO4)c(C(N)=O)s3)c2cc1OC (stereo not shown) [GSK204607] | 0 | 3 | 0 | 0 | 0 | 0 | 0 | 19 | 0 | 0 | 17 | 0 | 0 | 6 | 84 | 9 | 33 | 0 | 0 | 0 |
| COc1ccc(C2=C(Nc3cccc(C(=O)O)c3)C(=O)NC2=O)cc1 [SB-390765] | 0 | 0 | 23 | 21 | 0 | 40 | 16 | 27 | 22 | 0 | 5 | 6 | 11 | 13 | 4 | 16 | 0 | 12 | 25 | 0 |
| Cn1ccc2ncnc(Oc3ccc(Nc4nc5ccccc5[nH]4)cc3)c21 | 0 | 25 | 0 | 0 | 0 | 0 | 0 | 0 | 0 | 0 | 0 | 0 | 0 | 0 | 25 | 26 | 16 | 3 | 0 | 18 |
| Cl.NC(=O)c1cccc(Nc2nccc(Nc3ccc(Oc4cccc(Cl)c4)c(Cl)c3)n2)c1 [GW659008] | 4 | 0 | 0 | 0 | 0 | 0 | 0 | 0 | 82 | 0 | 15 | 0 | 1 | 15 | 45 | 32 | 60 | 0 | 0 | 0 |
| CC(C)(C)c1ccc(C(=O)Nc2cn3cc(-c4cccnc4)ccc3n2)cc1 | 8 | 34 | 0 | 24 | 0 | 45 | 0 | 0 | 16 | 22 | 32 | 12 | 44 | 0 | 17 | 18 | 53 | 13 | 33 | 19 |
| Nc1ncnc2[nH]c(-c3ccccc3)nc12 [AH5015] | 0 | 0 | 0 | 0 | 0 | 0 | 0 | 0 | 37 | 8 | 0 | 0 | 21 | 0 | 29 | 0 | 21 | 1 | 7 | 0 |
| O=C1NC(=O)C(N2CCc3ccccc32)=C1c1ccccc1Cl [SB-373598] | 0 | 23 | 1 | 0 | 0 | 0 | 10 | 12 | 0 | 0 | 0 | 9 | 7 | 0 | 29 | 35 | 1 | 22 | 39 | 11 |
| Cl.c1ccc(-c2n[nH]cc2-c2ccnc(-c3ccc(CN4CCOCC4)cc3)c2)nc1 [GW776245] | 0 | 14 | 16 | 0 | 0 | 0 | 0 | 33 | 0 | 0 | 13 | 13 | 15 | 0 | 27 | 30 | 0 | 10 | 13 | 0 |
| Cc1cccc(-c2nc(Nc3ccc4[nH]ncc4c3)c3ccccc3n2)n1 [GW857175] | 0 | 16 | 8 | 43 | 0 | 7 | 18 | 0 | 23 | 85 | 5 | 38 | 0 | 0 | 0 | 42 | 0 | 34 | 0 | 19 |
